Laboratory results from PubChem BioAssay (NCATS).
Inconclusive results are not listed. Where a call stands in place of a potency, no number is given. Values without a mark were called inactive. Activity calls are given as the source filed them. Calls follow the shape of the dose curve; as a rule, active = well fitted cell-killing curve with a large enough effect; inconclusive = small, poorly fitted or top-dose-only effect, or effect the other way; inactive = flat fitted curve, though single readings scatter.

Legend:
Experiment in all cases: Primary qHTS to identify gynecologic anti-cancer compounds using libraries of approved drugs and bioactive compounds (AID 1345084); also: nearly all actives have a fitted effect of over 55% in size
[1] = system: Hek293T; details: Gynecologic cancer cell panel viability, ATPlite luminescence, 48 h, control line for the selectivity index; series mostly up to 57.5 µM
How it was run: (§1)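 Cells, 1,000 per well, were allowed to settle for 16 h at 37 C before compound addition. Five concentrations were tested for 48 h, and viability was read by ATPlite luminescence after 15 min at room temperature.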

[2] = system: JEG-3; details: Gynecologic cancer cell panel viability, ATPlite luminescence, 48 h; series mostly up to 57.5 µM
How it was run: as §1

[3] = system: OV90; details: Gynecologic cancer cell panel viability, ATPlite luminescence, 48 h; series mostly up to 57.5 µM
How it was run: as §1

[4] = system: PA-1; details: Gynecologic cancer cell panel viability, ATPlite luminescence, 48 h; series mostly up to 57.5 µM
How it was run: as §1

[5] = system: SKOV3; details: Gynecologic cancer cell panel viability, ATPlite luminescence, 48 h; series mostly up to 57.5 µM
How it was run: as §1

[6] = system: Tov-21-G; details: Gynecologic cancer cell panel viability, ATPlite luminescence, 48 h; series mostly up to 57.5 µM
How it was run: as §1

[7] = system: Tov112D; details: Gynecologic cancer cell panel viability, ATPlite luminescence, 48 h; series mostly up to 57.5 µM
How it was run: as §1
Potency is read from the fitted curve at half-maximal effect.

| SMILES | Potency [1] | Potency [2] | Potency [3] | Potency [4] | Potency [5] | Potency [6] | Potency [7] |
| --- | --- | --- | --- | --- | --- | --- | --- |
| COc1cc2nc(Cl)nc(N)c2cc1OC | inactive | inactive | inactive | inactive | inactive | inactive | inactive |
| COc1ccc(CCC(C)=O)cc1 | inactive | inactive | inactive | inactive | inactive | inactive | inactive |
| CC(C)(Oc1ccc(Cl)cc1)C(=O)OCCCOC(=O)C(C)(C)Oc1ccc(Cl)cc1 | inactive | inactive | inactive | inactive | inactive | inactive | inactive |
| CC(=O)OC[C@H]1O[C@@H](OC(C)=O)[C@H](OC(C)=O)[C@@H]1OC(C)=O | inactive | inactive | inactive | inactive | inactive | inactive | inactive |
| O=C(O)C(=O)Nc1cccc(-c2nn[nH]n2)c1 | inactive | inactive | inactive | inactive | inactive | inactive | inactive |
| O=C(CCOCCOCCOCCOCCC(=O)Nc1c(I)cc(I)c(C(=O)O)c1I)Nc1c(I)cc(I)c(C(=O)O)c1I | inactive | inactive | inactive | inactive | inactive | inactive | inactive |
| COC(=O)c1cc(Cl)c(NC(C)=O)cc1OC | inactive | inactive | inactive | inactive | inactive | inactive | inactive |
| CCCCC(CC)CNC(=O)CC(C)OC(=O)CCC(=O)O (stereo not drawn) | inactive | inactive | inactive | inactive | inactive | inactive | inactive |
| NS(=O)(=O)c1cc(C(=O)NN2C[C@H]3[C@H]4CCC(C4)[C@H]3C2)ccc1Cl | inactive | inactive | inactive | inactive | inactive | inactive | inactive |
| CCCC(CCC)(C(=O)OCC)C(=O)OCC | inactive | inactive | inactive | inactive | inactive | inactive | inactive |
| N#Cc1cc(NC(=O)C(=O)O)c(Cl)c(NC(=O)C(=O)O)c1 | inactive | inactive | inactive | inactive | inactive | inactive | inactive |
| C[C@@H]1CCC[C@H](C)N1CCCC(O)(c1ccccc1)c1ccccn1 (stereo partly drawn) | inactive | inactive | inactive | inactive | inactive | inactive | inactive |
| CCOc1ccccc1OCC1CNCCO1 (stereo not drawn) | inactive | inactive | inactive | inactive | inactive | inactive | inactive |
| CCCCCCCCCCCCCCCCCCN(C)C | inactive | inactive | inactive | inactive | inactive | inactive | inactive |
| Cc1ccc(C(C)OC(=O)C2(C)CCC(C(=O)O)C2(C)C)cc1 (stereo not drawn) | inactive | inactive | inactive | inactive | inactive | inactive | inactive |
| COc1cc(OC)nc(O[C@H](C(=O)O)C(OC)(c2ccccc2)c2ccccc2)n1 | inactive | inactive | inactive | inactive | inactive | inactive | inactive |
| Brc1ccc([C@H]2CN3CCSC3=N2)cc1 | inactive | inactive | inactive | inactive | inactive | inactive | inactive |
| Cc1cccc(OCC(O)CNC(C)(C)C)c1C (stereo not drawn) | inactive | inactive | inactive | inactive | inactive | inactive | inactive |
| COC(=O)CCCCC(CCSS/C(CCO)=C(\C)N(C=O)Cc1cnc(C)nc1N)SC(C)=O (stereo not drawn) | inactive | inactive | inactive | inactive | inactive | inactive | inactive |
| CCCCCCCC(=O)[O-].CCCCCCCC(=O)[O-].[Zn+2] | inactive | inactive | inactive | inactive | inactive | inactive | inactive |
| Cc1cccc(N(C)C(=S)Oc2ccc3c(c2)C2CCC3C2)c1 (stereo not drawn) | inactive | inactive | 35.5 µM (active) | inactive | inactive | inactive | inactive |
| CCCOc1ccc2c(c1)CC[C@@H]1[C@@H]2CC[C@]2(C)C(OC)CC[C@@H]12 (stereo partly drawn) | inactive | inactive | inactive | inactive | inactive | inactive | inactive |
| CC(CC(C#N)(c1ccccc1)C(C)C)N(C)C (stereo not drawn) | inactive | inactive | inactive | inactive | inactive | inactive | inactive |
| CSCC[C@H](NC(=O)[C@H](Cc1c[nH]c2ccccc12)NC(=O)CCNC(=O)OC(C)(C)C)C(=O)N[C@@H](CC(=O)O)C(=O)N[C@@H](Cc1ccccc1)C(N)=O | inactive | inactive | inactive | inactive | inactive | inactive | inactive |
| CC(=O)O[C@@H]1CC2C3CCc4cc(OC(=O)c5ccccc5)ccc4C3CCC2(C)[C@H]1OC(C)=O (stereo partly drawn) | inactive | inactive | inactive | inactive | inactive | inactive | inactive |
| CCC1(c2cnc[nH]2)Cc2ccccc2C1 | inactive | inactive | inactive | inactive | inactive | inactive | inactive |
| CCCCCCn1c(=O)c2c(ncn2C)n(C)c1=O | inactive | inactive | inactive | inactive | inactive | inactive | inactive |
| COc1ccccc1N1CCN(CCN2C(=O)CC3(CCCC3)CC2=O)CC1 | inactive | inactive | inactive | inactive | inactive | inactive | inactive |
| Cc1cnc(NS(=O)(=O)c2ccc(N)cc2)nc1 | inactive | inactive | inactive | inactive | inactive | inactive | inactive |
